The text below walks through data of PubChem BioAssay (NCATS).

The structures appear in SMILES notation. Calls of active or inactive are those of the source. Calls come from the whole dose curve; as a rule, active = well fitted curve in the direction sought with a large enough effect; inconclusive = small, poorly fitted or top-dose-only effect, or effect the other way, or another doubt; inactive = no such curve, though single readings can be large or run the other way.

The assay can be described thus: Inducers of the Endoplasmic Reticulum Stress Response (ERSR) in human glioma: Validation (AID 504836). Note: 0% is about no effect. The conditions noted are these: human glioma cells, ER stress response reporter; series mostly up to 38.3 µM; activation: at the top concentration. The procedure, abridged:
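Stably transfected U87-MG human glioma cells carrying a GRP78-based luminescent sensor were seeded at 1000 cells/well, pin-dosed with compounds and incubated 16 h. Luciferase reagent was then added, and end-point luminescence was read after 10 min at room temperature.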
Take `CN(C)c1nc(N(C)C)nc(N(C)C)n1`: the “activation” value is 2.76% (inactive).

`OCCN1CCN(CCCN2c3ccccc3Sc3ccc(Cl)cc32)CC1`: the “activation” value was -1.56% (inactive).

With `CC(=O)O[C@]1(C(C)=O)CC[C@H]2[C@@H]3C=C(Cl)C4=CC(=O)[C@@H]5C[C@@H]5[C@]4(C)[C@H]3CC[C@@]21C`, the “activation” value is -1.98% (inactive).

`CN1CCN(C2=Nc3ccccc3Oc3ccc(Cl)cc32)CC1`: the “activation” value was -4.01% (inactive).

Turning to `COc1ccccc1OCC(O)CN1CCN(CC(=O)Nc2c(C)cccc2C)CC1` (centres undefined), the “activation” value was 1.07% (inactive).

On to `CN(C)CCCN1c2ccccc2Sc2ccc(Cl)cc21`, for which the “activation” value was 2.13% (inactive).

Turning to `CNCCCN1c2ccccc2CCc2ccccc21`, the “activation” value is -1.95% (inactive).

For the molecule `CC(C)[N+](C)(CCOC(=O)C1c2ccccc2Oc2ccccc21)C(C)C`, the “activation” value was -1.89% (inactive).

On to `OCCN1CCN(CCCN2c3ccccc3Sc3ccc(C(F)(F)F)cc32)CC1`, for which the “activation” value is -3.22% (inactive).

For `CCOC(=O)c1ncn2c1CN(C)C(=O)c1cc(F)ccc1-2`, the “activation” value was -2.47% (inactive).

On to `CCOC(=O)N1CCC(=C2c3ccc(Cl)cc3CCc3cccnc32)CC1`, for which the “activation” value is -0.678% (inactive).

With `CC(C)NCC(O)COc1ccc(CCOCC2CC2)cc1` (centres undefined), the “activation” value is -0.458% (inactive).

With `Nc1ncn([C@@H]2O[C@H](CO)[C@@H](O)[C@H]2O)c(=O)n1`, the “activation” value is -7.34% (inactive).

Consider `CC(=O)N[C@@H](CS)C(=O)O`, for which the “activation” value was -1.17% (inactive).

With `C[C@]12CC[C@@H]3c4ccc(O)cc4C[C@@H](CCCCCCCCCS(=O)CCCC(F)(F)C(F)(F)F)[C@H]3[C@@H]1CC[C@@H]2O` (some centres undefined), the “activation” value is -1.16% (inactive).

Take `N=c1nc(N2CCCCC2)cc(N)n1O`: the “activation” value was -3.66% (inactive).

On to `Nc1nnc(-c2cccc(Cl)c2Cl)c(N)n1`, for which the “activation” value was 0.304% (inactive).

Turning to `CCN(CC)C(=S)SSC(=S)N(CC)CC`, the “activation” value is -11.4% (inactive).

For `COc1ccccc1OCCNCC(O)COc1cccc2[nH]c3ccccc3c12` (centres undefined), the “activation” value is -1.63% (inactive).
